The values that follow come from ChEMBL document CHEMBL4296182, “CO-ADD screening of NIH NCI Diversity Set V”.

What is called Inhibition is the drop in the measured response relative to a control, in per cent.

For part of these data: Entries with a potency or affinity are not part of this list.

For experiment [1], the system named is Staphylococcus aureus. Description: Antibacterial activity against Staphylococcus aureus MRSA ATCC 43300 (CO-ADD:GP_020); MIC in CAMBH media using NBS plates, by Resazurin F(560/590). The class given is functional. To be noted: Concentration 20 uM, ASSAY_TEST Inhibition of Bacterial Growth, detection method Resazurin, Fluorescence (ex560/em590), MEDIA CAMHB, plate type 384well, CORNING #3640, time 18 hr. (Alamar Blue is a resazurin reagent that responds to reducing activity.)

The test system of experiment [2] is Acinetobacter baumannii. As to the kind of experiment: Antibacterial activity against Acinetobacter baumannii ATCC 19606 (CO-ADD:GN_034); MIC in CAMBH media using NBS plates, by Resazurin F(560/590). The class given is functional. To be noted: Concentration 20 uM, ASSAY_TEST Inhibition of Bacterial Growth, detection method Resazurin, Fluorescence (ex560/em590), MEDIA CAMHB, plate type 384well, CORNING #3640, time 18 hr.

Experiment [3] concerns Escherichia coli. Description: Antibacterial activity against Escherichia coli ATCC 25922 (CO-ADD:GN_001); MIC in CAMBH media using NBS plates, by Resazurin F(560/590). The class given is functional. To be noted: Concentration 20 uM, ASSAY_TEST Inhibition of Bacterial Growth, detection method Resazurin, Fluorescence (ex560/em590), MEDIA CAMHB, plate type 384well, CORNING #3640, time 18 hr.

For experiment [4], the system named is Klebsiella pneumoniae. To be noted: Concentration 20 uM; ASSAY_TEST Inhibition of Bacterial Growth; detection method Absorption (OD600); MEDIA CAMHB; plate type 384well; NBS; CORNING #3640; time 18 hr.
Experiment [5] has as its system Candida albicans. To be noted: 20 µM.
Experiment [6] relates to Cryptococcus neoformans. To be noted: Concentration 20 uM; ASSAY_TEST Inhibition of Fungal Growth; detection method Resazurin; Absorption (OD600-OD570); plate type 384well; NBS; CORNING #3640.

`CC1(C)SC(C)(C)N(C=O)C1C(=O)O` (stereo not given): the Inhibition in experiment [1] was -0.19%; in experiment [2] it was -4.51%; in experiment [3] it was 4.94%; in experiment [4], 4.48%; in experiment [5] it was 1.14%; in experiment [6], -3.91%.
Turning to `CC1(C)C2CCC(CN=C(N)CSS(=O)(=O)O)C1C2` (stereo not given), the Inhibition was 18.41% in experiment [1]; 14.08% in experiment [2]; 1.93% in experiment [3]; 19.04% in experiment [4]; -2.77% in experiment [5]; -13.54% in experiment [6].
For `COc1cc2c(cc1OC)C(=O)Cc1ccc3c(c1CN(C)CC2)OCO3`, the Inhibition was 7.05% in experiment [1]; 12.34% in experiment [2]; 18.89% in experiment [3]; 9.37% in experiment [4]; -0.52% in experiment [5]; -7.07% in experiment [6].
On to `CCOC(=O)c1ccc2c(c1)NCc1cccc(OC)c1O2`, for which the Inhibition in experiment [1] is 4.26%; in experiment [2] it was -16.83%; in experiment [3] it was 9.22%; in experiment [4] it was 6.83%; in experiment [5], 9.96%; in experiment [6], -17.21%.
In the case of `CN(C)Cc1cc(C(F)(F)F)ccc1C(O)(c1ccccc1)c1ccccc1`, the Inhibition was 9.65% in experiment [1]; 13.38% in experiment [2]; 9.52% in experiment [3]; 10.99% in experiment [4]; -1.43% in experiment [5]; -9.44% in experiment [6].
In the case of `CCOCc1cc(O)nc(SC)n1`, the Inhibition in experiment [1] was 12.32%; in experiment [2] it was -13.24%; in experiment [3], 14.73%; in experiment [4], 11.3%; in experiment [5], -0.55%; in experiment [6], -4.91%.
Consider `CCC(C)Oc1nc2c(c(=O)n(C)c(=O)n2C)n1C` (stereo not given), for which the Inhibition was -1.77% in experiment [1]; -5.34% in experiment [2]; 12.06% in experiment [3]; 2.01% in experiment [4]; 1.02% in experiment [5]; -11.56% in experiment [6].
For the molecule `O=C1NCCc2c1[nH]c1ccccc21`, the Inhibition in experiment [1] was -13.58%; in experiment [2] it was -2.97%; in experiment [3], -11.15%; in experiment [4] it was 6.5%; in experiment [5], 2.99%; in experiment [6] it was -7.2%.
Take `Nc1ccc(/C=C/c2ccc3ncccc3c2)cc1`: the Inhibition in experiment [1] is -2.75%; in experiment [2], -9.02%; in experiment [3], 3.29%; in experiment [4] it was 1.77%; in experiment [5], 2.51%; in experiment [6], -10.25%.
Consider `Oc1ccccc1-n1c(-c2ccccc2)ccc1-c1ccccc1`, for which the Inhibition in experiment [1] was 3.47%; in experiment [2], 1.43%; in experiment [3], 1.29%; in experiment [4], 19.15%; in experiment [5] it was 11.1%; in experiment [6], -2.48%.
Regarding `Sc1nccn1-c1c(Cl)cccc1Cl`, the Inhibition is 10.46% in experiment [1]; 12.03% in experiment [2]; 0.7% in experiment [3]; 7.58% in experiment [4]; 4.08% in experiment [5]; -8.98% in experiment [6].
As to `O=C(/C=C/c1ccccc1Cl)c1ccc(O)cc1`, the Inhibition in experiment [1] is 3.85%; in experiment [2], 0.76%; in experiment [3], -16.06%; in experiment [4], 19.85%; in experiment [5], 14.7%; in experiment [6], 8.89%.
Regarding `Nc1ccc(OC(=O)Nc2ccc(O)cc2)cc1`, the Inhibition in experiment [1] was -11.3%; in experiment [2] it was 1%; in experiment [3], -11.72%; in experiment [4] it was 2.2%; in experiment [5] it was -2.4%; in experiment [6], 12.42%.
With `CC1(C)OC2CC(=O)OCC23C1CC(=O)C1(C)C3CCC2(C)C(c3ccoc3)OC(=O)C3OC321` (stereo not given), the Inhibition in experiment [1] is 21.22%; in experiment [2] it was -6.97%; in experiment [3], 8.41%; in experiment [4], 8.88%; in experiment [5], 0.13%; in experiment [6] it was -7.86%.
Regarding `C/C(=N\O)[C@H]1CC[C@H]2[C@@H]3CC[C@@H]4C/C(=N/O)CC[C@]4(C)[C@H]3[C@@](C)(O)C[C@]12C`, the Inhibition was 13.92% in experiment [1]; 2.13% in experiment [2]; 6.69% in experiment [3]; 4.28% in experiment [4]; 2.6% in experiment [5]; -11.49% in experiment [6].
In the case of `CC1=C(C(N)=O)S(=O)(=O)c2ccccc21`, the Inhibition in experiment [1] is 7.64%; in experiment [2], -12.26%; in experiment [3], 14.02%; in experiment [4], 8.77%; in experiment [5], 2.88%; in experiment [6] it was -16.62%.
Turning to `CCCCOc1nc2c(c(=O)n(C)c(=O)n2C)n1C`, the Inhibition came out at 18.84% in experiment [1]; 14.19% in experiment [2]; 18.86% in experiment [3]; 3.58% in experiment [4]; 11% in experiment [5]; 10.8% in experiment [6].
On to `Cc1cccn2c(S)nnc12`, for which the Inhibition in experiment [1] was 10.19%; in experiment [2], -5.53%; in experiment [3], 13.03%; in experiment [4], 17.76%; in experiment [5], 5.89%; in experiment [6] it was -6.48%.
For `Cc1nc(N)nc(O)c1CCCNc1ccc(CCC2(CCl)OCCO2)cc1`, the Inhibition in experiment [1] was determined as 17.48%; in experiment [2] it was 2.84%; in experiment [3], 11.06%; in experiment [4], 8.53%; in experiment [5], 1.57%; in experiment [6], 3.7%.
Consider `O=C1CCC(NC(=O)c2ccccc2)C(=O)N1` (stereo not given), for which the Inhibition in experiment [1] is 13.55%; in experiment [2] it was 6.82%; in experiment [3] it was 7.42%; in experiment [4], 5.68%; in experiment [5], 1.37%; in experiment [6], -6.13%.
For the molecule `Cc1nc(NC(=N)N(C)C)nc(O)c1C`, the Inhibition in experiment [1] was 4.99%; in experiment [2], -6.08%; in experiment [3], 5.79%; in experiment [4], 6.63%; in experiment [5] it was 0.54%; in experiment [6] it was -10.51%.
Take `CN1C(=O)c2ccccc2Cc2c(NCc3ccccc3)ncnc21`: the Inhibition in experiment [1] is 11.35%; in experiment [2], 7.35%; in experiment [3] it was 1.48%; in experiment [4] it was 18.62%; in experiment [5], 6.22%; in experiment [6], -9.85%.
As for `O=C1c2ccccc2C(O)(c2ccccc2)N1c1ccncc1` (stereo not given), the Inhibition is 8.72% in experiment [1]; -12.43% in experiment [2]; 4.92% in experiment [3]; 13.13% in experiment [4]; 2.44% in experiment [5]; -3.79% in experiment [6].
With `O=C(Nc1cccc([N+](=O)[O-])c1)c1cccc(C(=O)Nc2cccc([N+](=O)[O-])c2)c1`, the Inhibition is -2.9% in experiment [1]; 3.66% in experiment [2]; 1.98% in experiment [3]; 5.84% in experiment [4]; -0.13% in experiment [5]; 37.96% in experiment [6].
On to `O=S(=O)(c1ccc2c(c1)CCCN2)N1CCC[C@H]2CCCC[C@@H]21`, for which the Inhibition in experiment [1] is 4.63%; in experiment [2], -20.33%; in experiment [3], 3.15%; in experiment [4], 6.75%; in experiment [5] it was 8.6%; in experiment [6], -4.42%.
